Experimental data: PubChem BioAssay AID1159580 (chemical genetic matrix, 2015)
Where “and” joins values, the source holds several entries; their conditions need not be identical. Equal values may be shown once. About 2,000 (36%) of roughly 5,500 compounds were called active. About 18% were inconclusive and are not listed. No stated cut-off is given here; in the data, active means normalized growth mostly below about 0.91 (no sharp cut-off); inconclusive means no clear call, values can overlap the other calls; inactive means mostly above about 0.92. The list shows a part of the results.

Experiment: chemical genetic growth profiling, strain panel (AID 1159580);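 further: tested at 20 µM; growth read once vehicle control cultures reached saturation at 30 °C; 1 = growth at the plate median or of vehicle wells; lower values mean less growth of the strain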
Settings: S. cerevisiae deletion strains, growth OD

Measured: normalized growth

COC(=O)c1cc(=O)c(O)c2c(O)c(O)ccc2c1
active: locus YCL029C, strain bik1, hits give low values 0.713 | locus YDL035C, strain GPR1, hits give low values 0.512 | locus YDL074C, strain BRE1, hits give low values 0.743 | locus YDL101C, strain DUN1, hits give low values 0.778 | locus YDL185W, strain tfp1, hits give low values 0.631 | locus YDL192W, strain arf1, hits give low values 0.772 | locus YDR101C, strain arx1, hits give low values 0.842 | locus YDR137W, strain rgp1, hits give low values 0.821 | locus YDR150W, strain NUM1, hits give low values 0.852 | locus YDR162C, strain NBP2, hits give low values 0.275 | locus YDR318W, strain mcm21, hits give low values 0.856 | locus YDR502C, strain sam2, hits give low values 0.891 | locus YER155C, strain BEM2, hits give low values 0.922 | locus YER167W, strain BCK2, hits give low values 0.862 | locus YGL078C, strain dbp3, hits give low values 0.732 | locus YGL086W, strain mad1, hits give low values 0.71 | locus YGL248W, strain PDE1, hits give low values 0.73 | locus YGR078C, strain PAC10, hits give low values 0.713 | locus YGR135W, strain pre9, hits give low values 0.795 | locus YGR229C, strain SMI1, hits give low values 0.151 | locus YHR030C, strain SLT2, hits give low values 0.604 and 0.636 | locus YHR079C, strain IRE1 (second series), hits give low values 0.874 | locus YHR079C, strain IRE1, hits give low values 0.81 | locus YHR129C, strain ARP1, hits give low values 0.681 | locus YHR200W, strain rpn10, hits give low values 0.878 | locus YIL066C, strain RNR3, hits give low values 0.552 | locus YIL073C, strain SPO22, hits give low values 0.416 | locus YIL125W, strain kgd1, hits give low values 0.812 | locus YJL095W, strain BCK1, hits give low values 0.59 and 0.624 | locus YJL168C, strain set2, hits give low values 0.924 | locus YJL187C, strain SWE1 (second series), hits give low values 0.627 | locus YJR043C, strain POL32, hits give low values 0.709 | locus YJR066W, strain TOR1, hits give low values 0.556 | locus YKL009W, strain mrt4, hits give low values 0.773 | locus YKL068W, hits give low values 0.808 | locus YKL085W, strain MDH1 (second series), hits give low values 0.793 | locus YKL085W, strain MDH1, hits give low values 0.793 | locus YKL190W, strain CNB1, hits give low values 0.593 | locus YKR001C, strain vps1, hits give low values 0.764 | locus YLR039C, strain RIC1, hits give low values 0.354 | locus YLR058C, strain SHM2, hits give low values 0.696 | locus YLR113W, strain HOG1, hits give low values 0.795 | locus YLR262C, strain YPT6 (second series), hits give low values 0.847 | locus YLR268W, strain sec22, hits give low values 0.707 | locus YLR342W, strain FKS1 (second series), hits give low values 0.569 | locus YLR371W, strain rom2, hits give low values 0.781 | locus YLR418C, strain cdc73, hits give low values 0.629 | locus YML016C, strain PPZ1, hits give low values 0.771 | locus YML032C, strain rad52, hits give low values 0.73 | locus YMR058W, strain fet3, hits give low values 0.89 | locus YMR223W, strain ubp8, hits give low values 0.818 | locus YMR263W, strain SAP30, hits give low values 0.882 | locus YMR307W, strain GAS1, hits give low values 0.477 | locus YNL067W, strain RPL9B, hits give low values 0.745 | locus YNL153C, strain GIM3, hits give low values 0.841 | locus YNL183C, strain NPR1, hits give low values 0.643 | locus YNL233W, strain BNI4, hits give low values 0.678 | locus YNL250W, strain rad50, hits give low values 0.62 | locus YNL271C, strain bni1, hits give low values 0.731 | locus YNL298W, strain CLA4, hits give low values 0.725 | locus YNL322C, strain KRE1, hits give low values 0.638 | locus YNR052C, strain pop2, hits give low values 0.7 | locus YOL006C, strain TOP1, hits give low values 0.326 | locus YOL147C, strain pex11, hits give low values 0.91 | locus YOR061W, strain CKA2, hits give low values 0.664 | locus YOR069W, strain VPS5, hits give low values 0.796 | locus YOR136W, strain idh2, hits give low values 0.869 | locus YOR144C, strain elg1, hits give low values 0.822 | locus YOR184W, strain ser1, hits give low values 0.801 | locus YOR231W, strain MKK1, hits give low values 0.672 | locus YPL256C, strain CLN2, hits give low values 0.787 | locus YPR141C, strain kar3, hits give low values 0.777 | locus YPR163C, strain tif3, hits give low values 0.832 | locus YPR167C, strain met16, hits give low values 0.802 | strain wtn01, hits give low values 0.785
inactive: locus YAL021C, strain ccr4, hits give low values 1 | locus YAL026C, strain drs2, hits give low values 0.968 | locus YAL030W, strain snc1, hits give low values 0.991 | locus YBL061C, strain skt5, hits give low values 0.988 | locus YBR009C, strain hhf1, hits give low values 0.985 | locus YBR021W, strain FUR4, hits give low values 1.07 | locus YBR023C, strain chs3, hits give low values 0.995 | locus YBR171W, strain sec66, hits give low values 0.976 | locus YBR229C, strain ROT2, hits give low values 0.976 | locus YBR231C, strain swc5, hits give low values 0.976 | locus YBR279W, strain paf1, hits give low values 1 | locus YCL011C, strain gbp2, hits give low values 1 | locus YCL016C, strain dcc1, hits give low values 0.989 | locus YCL061C, strain MRC1, hits give low values 0.987 | locus YCL069W, strain vba3, hits give low values 1 | locus YCR088W, strain abp1, hits give low values 0.997 | locus YDL005C, strain med2, hits give low values 1.01 | locus YDL040C, strain nat1, hits give low values 0.986 | locus YDR001C, strain nth1, hits give low values 0.999 | locus YDR069C, strain doa4, hits give low values 0.955 | locus YDR159W, strain sac3, hits give low values 0.947 | locus YDR195W, strain ref2 0.934 | locus YDR297W, strain sur2, hits give low values 0.987 | locus YDR334W, strain swr1, hits give low values 0.983 | locus YDR335W, strain msn5, hits give low values 0.994 | locus YDR388W, hits give low values 0.954 | locus YDR392W, strain spt3, hits give low values 0.99 | locus YEL003W, strain gim4, hits give low values 0.996 | locus YEL037C, strain rad23, hits give low values 0.997 | locus YEL061C, strain CIN8 (second series), hits give low values 0.994 | locus YER015W, strain faa2, hits give low values 0.985 | locus YER016W, strain bim1, hits give low values 0.973 | locus YER110C, hits give low values 0.988 | locus YER111C, strain swi4, hits give low values 0.976 | locus YER155C, strain BEM2 (second series), hits give low values 0.977 | locus YFR010W, strain ubp6, hits give low values 0.958 | locus YGL167C, strain pmr1, hits give low values 0.98 | locus YGL173C, strain kem1, hits give low values 0.984 | locus YGL227W, strain vid30, hits give low values 0.988 | locus YGL240W, strain doc1, hits give low values 1.01 | locus YGL253W, strain hxk2, hits give low values 0.998 | locus YGR252W, strain gcn5, hits give low values 0.948 | locus YHR013C, strain ard1, hits give low values 1.04 | locus YHR027C, strain rpn1, hits give low values 0.991 | locus YHR094C, strain hxt1, hits give low values 0.968 | locus YHR142W, strain chs7, hits give low values 1.02 | locus YIR030C, strain dcg1, hits give low values 0.932 | locus YJL092W, strain hpr5, hits give low values 0.991 | locus YJL095W, strain BCK1 (second series), hits give low values 0.99 | locus YJL115W, strain asf1, hits give low values 0.99 | locus YJL129C, strain trk1, hits give low values 0.997 | locus YJL134W, strain LCB3, hits give low values 0.958 | locus YJL154C, strain vps35, hits give low values 1.02 | locus YJL164C, strain tpk1, hits give low values 0.995 | locus YJL166W, strain qcr8, hits give low values 0.999 | locus YJL187C, strain SWE1, hits give low values 0.992 | locus YKL160W, strain elf1, hits give low values 1.01 | locus YKR026C, strain gcn3, hits give low values 0.961 | locus YKR091W, strain srl3, hits give low values 0.994 | locus YLL001W, strain dnm1, hits give low values 0.99 | locus YLL026W, hits give low values 0.994 | locus YLL041C, strain sdh2, hits give low values 0.999 | locus YLR027C, strain aat2, hits give low values 0.996 | locus YLR102C, strain apc9, hits give low values 0.966 | locus YLR221C, strain rsa3, hits give low values 0.97 | locus YLR258W, strain gsy2, hits give low values 0.996 | locus YLR320W, strain mms22, hits give low values 0.984 | locus YLR342W, strain FKS1, hits give low values 0.978 | locus YLR357W, strain rsc2, hits give low values 0.925 | locus YLR370C, strain arc18, hits give low values 0.999 | locus YLR384C, strain iki3, hits give low values 0.995 | locus YML120C, strain ndi1, hits give low values 0.997 | locus YML124C, strain tub3, hits give low values 0.952 | locus YMR078C, strain ctf18, hits give low values 0.943 | locus YMR125W, strain sto1, hits give low values 0.989 | locus YMR129W, hits give low values 0.988 | locus YMR205C, strain PFK2, hits give low values 0.987 | locus YMR231W, strain pep5, hits give low values 0.995 | locus YNL071W, strain lat1, hits give low values 1.02 | locus YNL209W, strain ssb2, hits give low values 0.99 | locus YNL248C, strain rpa49, hits give low values 0.99 | locus YNL307C, strain MCK1, hits give low values 0.953 | locus YNL322C, strain KRE1 (second series), hits give low values 0.967 | locus YNR049C, strain mso1, hits give low values 0.998 | locus YOL012C, strain htz1 0.795 | locus YOR001W, strain rrp6, hits give low values 0.985 | locus YOR070C, strain gyp1, hits give low values 0.995 | locus YOR080W, strain dia2, hits give low values 0.983 | locus YOR083W, strain WHI5, hits give low values 1 | locus YOR106W, strain vam3, hits give low values 0.966 | locus YOR265W, strain rbl2, hits give low values 0.994 | locus YOR270C, strain vph1, hits give low values 1.04 | locus YOR290C, strain snf2, hits give low values 0.94 | locus YOR316C, strain cot1, hits give low values 0.952 | locus YPL051W, strain arl3, hits give low values 0.982 | locus YPL078C, strain atp4, hits give low values 1.02 | locus YPL106C, strain sse1, hits give low values 0.965 | locus YPL240C, strain hsp82, hits give low values 0.978 | locus YPL241C, strain CIN2, hits give low values 0.943 | locus YPR119W, strain clb2, hits give low values 0.94
